Values joined by “and” are separate entries in the source; they are usually repeats but may differ in a detail not shown here. Equal values may be shown once. Compounds without any hit were thinned out: in the full panel of roughly 83,000, 20% have a hit.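 Note: values are percent growth. 100 is the growth of untreated cells, values between 100 and 0 indicate rising inhibition; between -100 and 0 indicates cell death.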 Unmarked numbers belong to inactive results. Active and inactive are the calls of the source. Rule for the calls: active = growth percent below 10; inactive = the rest.

For the test, the system named is MDA-MB-468 breast. Put plainly: NCI-60 one-dose screen, 48 h (100 = growth as untreated, 0 = no growth, -100 = all killed). To be noted: 10 µM unless noted.
Regarding `COc1ccc(Cn2cc3c(c2-c2ccc(OC)cc2)CCc2cnoc2-3)cc1`, the growth was -7.25% (active).

For `C[n+]1cc2cc3c(cc2c2ccccc21)OCO3`, the growth was -21.2% (active).

For the compound `O=C1c2cccc3cccc(c23)C(=O)N1N1C(=O)c2cccc3c(NC4CCCCC4)ccc(c23)C1=O`, the growth was 100%.

`CCOC(=O)n1cc(-c2nonc2-c2cn(C)c3ccccc23)c2ccccc21`: the growth was 13.1%.

Consider `COc1ccc([C@H]2c3[nH]c4ccccc4c3C[C@@H]3C(=O)N(C4CCN(Cc5ccccc5)CC4)CC(=O)N23)c(OC)c1`, for which the growth is 63.4%.

For `Cc1ccc(Sc2oc(-c3ccc(C)cc3)nc2[P+](c2ccccc2)(c2ccccc2)c2ccccc2)cc1`, the growth was -36.5% (active).

With `CC12CCCC(CC(=O)c3[nH]c4ccccc4c31)C2` (stereo unspecified), the growth was -47.5% (active).

In the case of `O=[N+]([O-])c1ccccc1/C=N\Nc1ccccc1`, the growth was 66.3% and 89.3%.

On to `CCOC(=O)CNC(=O)Sc1ccc(C(C)(C)C)cc1`, for which the growth is 111%.

On to `O=C(CNc1nc(-c2ccc(Cl)cc2)cs1)Nc1ccc(-c2nc3ccccc3s2)cc1`, for which the growth is -39.5% (active).

With `CCCCCC(=O)Oc1ccc(/C(=C(/C)Cc2ccc(OC)cc2)c2ccc(OCCCN(C)C)cc2)cc1`, the growth was 56.4%.

Take `O=C1/C(=C/c2ccc([N+](=O)[O-])s2)Oc2ccc(Cl)cc21`: the growth is -36.2% (active).

As for `Cc1cc(C)c(O)c(CNCCCCCCNCc2cc(C)cc(C)c2O)c1`, the growth is -72.2% (active).

For the compound `CN1/C(=C\C=C\C2=[N+](C)c3ccccc3C2(C)C)C(C)(C)c2ccccc21`, the growth is -40.4% (active).

For the compound `CC(Cc1ccco1)C(=O)NC(N)=O` (stereo unspecified), the growth was 95.7%.

Regarding `O=C(O)/C=C/C(=O)c1ccc(Cl)cc1`, the growth was 124%.

With `CCS(=O)(=O)CCCl`, the growth is 101%.

As for `CCC(C)(C)c1cc(O)c(C(C)(C)CC)cc1O`, the growth is -2.33% (active).

In the case of `COc1cccc(/C=C2\SC(=Nc3ccc(NC(C)=O)cc3)NC2=O)c1OC`, the growth was 109%.

Consider `O=C1C[C@H](N2C(=O)c3ccccc3S2(=O)=O)C2CO[C@@H]1O2`, for which the growth is 80.3%.

As to `O=C1NC(=O)C(Cc2ccccc2)(Cc2ccccc2)N1`, the growth is 104%.

As to `Cc1ccc(-c2nc(N3CCN(C(=O)c4ccc(OC(F)(F)F)cc4)CC3)c3ccccc3n2)cc1`, the growth was 93.8%.

With `CS(=O)(=O)Nc1cncc(-c2ccc3ncnc(Nc4cncc(Cl)c4)c3c2)c1`, the growth was 16.7%.

For the compound `COc1cccc(Cn2cc3c(c2)-c2oncc2CC3)c1`, the growth was 1.66% (active).

Regarding `COc1ccc(Cn2cc(Cn3cc(C=C4C(=O)NC(=O)NC4=O)c4ccccc43)nn2)cc1`, the growth was 18.5%.

As to `C=C(C)C(=O)O[C@H]1C[C@@]2(C)OC(=CC2=O)/C(C)=C\[C@H]2OC(=O)C(=C)[C@H]12`, the growth was -52.5% (active).
